Screening results from PubChem BioAssay.
The sample as a whole holds a higher share of hits than the screen did.
Algae TAG accum: inducers of TAG accumulation in Chlamydomonas, primary screen, qHTS, Chlamydomonas reinhardtii; Nile Red fluorescence, 72 h; calls only at 10 µM (by protocol); 0.84% of 44,000 active; AID 1159537, 2015; call rule not given here;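 further: hits raise Nile Red signal meaning more stored TAG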
The depositor's hits bear a star; i = inactive; + = active, no number.

SMILES	Algae TAG accum
CCOc1cc(CN2CCN(c3ccccc3C)CC2)ccc1O	i
Cc1cccc(N2CCN(Cc3cccc([N+](=O)[O-])c3)CC2)c1C	i
Cc1ccc(-c2nc3ccccc3c(=O)n2-c2ccccn2)cc1	i
CCOc1ccccc1CN1CCN(c2ccccc2C)CC1	i
O=C(c1ccccc1)C(c1ccccc1)N1CCCC1 (stereo not drawn)	i
Fc1ccc(CN2CCN(c3cccc(Cl)c3)CC2)c(F)c1	i
COc1ccccc1N1CCN(Cc2ccc(Cl)c(Cl)c2)CC1	i
COc1ccc(CN2CCN(Cc3cc(Br)ccc3O)CC2)cc1	i
COc1ccccc1N1CCN(Cc2ccc(C(C)C)cc2)CC1	i
COc1cccc(CN2CCN(Cc3ccccc3)CC2)c1	i
Cc1ccc(CN2CCN(c3ccccc3C)CC2)cc1	i
C#CCOc1c(I)cc(/C=C/[N+](=O)[O-])cc1OC	i
Cc1ccccc1N1CCN(Cc2ccc(O)cc2)CC1	+
COc1ccc(CCN(C)Cc2ccc([N+](=O)[O-])cc2)cc1OC	+
COc1ccccc1N1CCN(Cc2ccc(F)c(Br)c2)CC1	i
Cc1cccc(N2CCN(Cc3ccccc3)CC2)c1C	i
CSc1ccc(CN2CCN(c3ccccc3C)CC2)cc1	i
Fc1ccc(CN2CCN(c3cccc(Cl)c3)CC2)cc1	+
CCOc1cc(CN2CCN(c3ccccc3)CC2)ccc1O	i
COc1ccc(N2CCN(Cc3ccc(C)cc3)CC2)cc1	i
Clc1cccc(CN2CCN(Cc3ccc4c(c3)OCO4)CC2)c1	i
CN(C)Cc1cc(Cl)ccc1OC(=O)N(C)C	i
COc1ccc(N2CCN(Cc3ccc(Cl)cc3)CC2)cc1	+
COc1cc(OC)c(CN2CCN(c3ccccc3)CC2)cc1Br	i
CC1(C)CC2(CCCNC2)CCO1 (stereo not drawn)	i
SMILES	Algae TAG accum
O=C(Cc1ccccc1)N1CCN(Cc2ccc([N+](=O)[O-])cc2)CC1	i
CCc1ccc(CN2CCN(c3ccccc3C)CC2)cc1	+
Cc1ccccc1N1CCN(Cc2ccc(F)cc2)CC1	+
Oc1ccc(Cl)cc1CN1CCN(Cc2ccccc2)CC1	+
CCOc1ccc(CN2CCN(c3ccc(OC)cc3)CC2)cc1	i
COc1ccccc1N1CCN(Cc2ccc(N(C)C)cc2)CC1	i
Cc1ccc(CN2CCN(CCO)CC2)cc1	+
COc1ccc(N2CCN(Cc3cccc(Br)c3)CC2)cc1	i
COc1ccccc1CN1CCN(C(C)C)CC1	i
OC(Cc1ccncc1)C(Cl)(Cl)Cl (stereo not drawn)	i
COc1ccc(CN2CCCCC2c2cccnc2)cc1C (stereo not drawn)	i
CC(=O)c1ccc(N2CCN(Cc3ccc(Br)cc3)CC2)cc1	i
CC(=O)C1=C(C)OC(N)=C(C#N)C12C(=O)Nc1ccc([N+](=O)[O-])cc12 (stereo not drawn)	i
Cc1ccccc1CN1CCN(C(=O)Cc2ccccc2)CC1	i
Cc1ccc(C)c(CN2CCN(C)CC2)c1	i
COc1ccc(N2CCN(Cc3ccc(F)cc3)CC2)cc1	i
CCOc1ccc2c(c1)c(C(=O)O)c(C)n2C	i
Cc1cccc(N2CCN(Cc3ccc(F)cc3)CC2)c1C	i
Clc1ccc(N2CCN(Cc3ccc4c(c3)OCO4)CC2)cc1	+
OCCN1CCN(Cc2ccc(F)c(F)c2)CC1	i
Fc1ccc(N2CCN(Cc3ccc(F)cc3F)CC2)cc1	i
Cc1ccc(S(=O)(=O)N2CCC(C(=O)NC3CCCCCC3)CC2)cc1	i
O=[N+]([O-])c1ccc(O)c(CN2CCN(c3ccccc3F)CC2)c1	i
Clc1cccc(N2CCN(Cc3ccccc3Cl)CC2)c1	i
O=[N+]([O-])c1ccccc1CN1CCN(Cc2ccccc2)CC1	i
Oc1ccc(CN2CCN(c3ccccc3)CC2)cc1	+
COc1ccc(CN2CCN(c3ccc(Cl)cc3)CC2)cc1O	i
COc1cc(CN2CCN(Cc3ccccc3)CC2)cc(OC)c1	+
COc1cc(CN2CCN(C)CC2)c([N+](=O)[O-])cc1OC	i
CCOc1cc(CN2CCN(c3ccc(F)cc3)CC2)ccc1O	i
